DRD3 agonist: D3 dopamine receptor (human) agonism | D3R DiscoveRx beta-arrestin cells, luminescence, 90 min | AID 652048 | max activation, % | 410,000 tested, 0.58% active | P35462; in the data active = max activation above about 30%
Target sequence (P35462 whole entry, looked up): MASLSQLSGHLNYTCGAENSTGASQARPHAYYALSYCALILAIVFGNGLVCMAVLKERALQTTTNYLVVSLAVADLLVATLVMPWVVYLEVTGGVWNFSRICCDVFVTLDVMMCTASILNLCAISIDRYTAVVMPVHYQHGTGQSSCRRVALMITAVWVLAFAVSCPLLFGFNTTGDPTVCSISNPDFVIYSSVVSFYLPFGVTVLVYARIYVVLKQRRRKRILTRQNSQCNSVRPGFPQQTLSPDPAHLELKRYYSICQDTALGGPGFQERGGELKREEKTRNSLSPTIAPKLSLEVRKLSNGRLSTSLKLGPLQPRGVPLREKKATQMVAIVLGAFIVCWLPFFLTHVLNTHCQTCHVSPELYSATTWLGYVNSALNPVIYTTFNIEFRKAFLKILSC
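Agonist-mode cell screen: cells plated at 1500/well and incubated overnight at 37 °C, then exposed to library compounds for 90 min at 37 °C. Detection reagent was added for 30–60 min at room temperature, and luminescence was read.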
DT40 TDP1 no CPT: qHTS for Inhibitors of human tyrosyl-DNA phosphodiesterase 1 (TDP1): qHTS in cells in absence of CPT; DT40 Tdp1-/- hTDP1 cells, no CPT, ATP luminescence, 48 h; Potency, µM (doses to about 46.2 µM), hits mostly inhibitors; 420,000 tested, 15% active; note: nearly all actives have a fitted effect of over 55% in size
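Chicken DT40 Tdp1-/- cells stably complemented with human TDP1 were seeded at 400 cells/well with DMSO in place of 20 nM camptothecin. After compound pinning, cells grew at least 48 hr at 37 °C; viability read by CellTiter-Glo luminescence.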
IL1B secr inh: inflammasome signaling inhibition, IL-1 beta readout | THP-1 LPS/ATP IL-1B secretion, AlphaLISA, 16 h; active compounds read low | activity change, % at 57.5 µM | 360,000 tested, 4.7% active; in the data active = activity change below about -50%; inconclusive = mostly about -30% to -49%
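Secreted IL-1B measured by AlphaLISA bead assay after 16 h compound exposure of THP-1 cells; compounds (final up to 57.5 uM) added 1 h before LPS (250 ng/mL) and ATP (1.25 mM) stimulation; lower signal means less secretion.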
DT40 TDP1 CPT: DT40-hTDP1 cell growth loss with CPT. 420,000 tested, 12% active. chicken DT40 Tdp1-/-;hTDP1 cells + 20 nM CPT, ATP luminescence, 48 h. Potency, µM (top dose mostly 46.2 µM), usual class: inhibitors; note: nearly all actives have a fitted effect of over 55% in size
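Chicken DT40 Tdp1-/- cells stably complemented with human TDP1 were seeded at 400 cells/well in medium containing 20 nM camptothecin, exposed to pin-transferred compounds, and grown at 37 °C for at least 48 hr. Viability was read as ATP luminescence.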
D3 antag: D3 dopamine receptor (human) antagonism; D3R cells, DiscoveRx beta-arrestin luminescence, antagonist mode; active compounds read low; AID 652054; P35462; 360,000 tested, 2.5% active; max response, negative = inhibition, %; in the data active = max response below about -50%; inconclusive = no clear call, values can overlap the other calls
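Cells plated overnight at 1500 cells/well, then exposed to library compounds with dopamine controls for 90 minutes at 37 degrees C. DiscoveRx reagent added for 30–60 minutes at room temperature; luminescence read, quantitative HTS format.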
ClpP mod: qHTS Assay for Activators of ClpP; 340,000 tested, 1.9% active; Potency, µM (highest dose often 57.5 µM); ATP-dependent Clp protease proteolytic subunit (Bacillus subtilis (strain 168)), P80244; purified B. subtilis ClpP, FRET peptide cleavage, 20 min; active = well fitted falling curve with a large enough effect; inconclusive = small, poorly fitted or top-dose-only effect; inactive = no such curve, though single readings can be large or run the other way; note: the source files actives as falling curves though it sought activators and does not explain the sign; nearly all actives have a fitted effect of over 65% in size
Target sequence (P80244 whole entry, looked up): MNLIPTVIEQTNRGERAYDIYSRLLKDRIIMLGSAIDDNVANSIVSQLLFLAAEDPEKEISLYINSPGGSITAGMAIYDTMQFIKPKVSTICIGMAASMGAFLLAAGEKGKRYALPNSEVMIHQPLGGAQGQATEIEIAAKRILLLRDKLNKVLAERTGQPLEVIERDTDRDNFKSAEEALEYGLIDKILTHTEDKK
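ClpP 10 microg/mL final, pH 8 Tris/KCl buffer with BSA, glycerol, Tween-20; compound pinned in; FRET-FV substrate; RT 20 min; Ex320/Em430; ΔFRET vs ADEP 5.8 microM, DMSO, no enzyme.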
Large screens that a line does not name were inactive. Rows were chosen to be rich in hits. Some 21% of all compounds tested hit in one or more screens of this group. Unless noted, calls come from the whole dose curve; as a rule, active = well fitted inhibition curve with a large enough effect; inconclusive = small, poorly fitted or top-dose-only effect; inactive = flat fitted curve, though single readings scatter.

COc1ccc(C2(O)CCN(CCCCOc3ccccc3)CC2)cc1	DT40 TDP1 no CPT inconclusive, DT40 TDP1 CPT inconclusive, D3 antag -90
CCCc1nc2ccc(Cl)cn2c1Cc1ccccc1	DT40 TDP1 no CPT 4.1µM, DT40 TDP1 CPT 6.5µM, ClpP mod inconclusive
COc1ccc(CN2C=C3C(=O)C(C)(OC(=O)C4CCCC4)C(=O)C=C3C=C2c2ccsc2)cc1 (centres undefined)	DT40 TDP1 no CPT 11.6µM, DT40 TDP1 CPT inconclusive
CN(C)S(=O)(=O)c1ccc(Cl)c(NC(=O)COC(=O)/C=C/c2cnc3ccccc3n2)c1	none
O=C(C1CCC(CNS(=O)(=O)c2cccc3cccnc23)CC1)N1CCc2ccccc21 (centres undefined)	DT40 TDP1 no CPT 18.4µM, DT40 TDP1 CPT inconclusive
CCCSc1ncc(Cl)c(C(=O)Nc2ccc(S(=O)(=O)N3CC(C)OC(C)C3)cc2)n1 (centres undefined)	DT40 TDP1 no CPT 16.4µM, DT40 TDP1 CPT inconclusive
S=c1[nH]nc(-c2ccc(Cl)cc2Cl)n1-c1ccc2c(c1)OCCO2	none
Cc1cc(C)c(NC(=S)NC(=O)c2ccc(-c3ccccc3)cc2)c(C)c1	DT40 TDP1 no CPT 20.6µM, DT40 TDP1 CPT inconclusive
COC(=O)c1ccc2nc(-c3ccc(C)cc3)c(Cc3ccc(C)cc3)n2c1	DT40 TDP1 no CPT 16.4µM, DT40 TDP1 CPT inconclusive
CSc1cc(/C=N/O)c(SC)s1	DT40 TDP1 no CPT inconclusive
Cc1ccc2c(C)c(C(=O)N3CCCCC3CO)oc2c1C (centres undefined)	DT40 TDP1 no CPT 13µM, DT40 TDP1 CPT 18µM
COC(=O)c1ccc2nc(-c3ccc(F)cc3)c(Cc3cccc(F)c3)n2c1	none
Clc1ccccc1CN1CCN(CCCc2ccccc2)CC1	D3 antag -79 (no result: ClpP mod)
O=C(N/N=C\c1ccc([N+](=O)[O-])s1)C1COc2ccccc2O1 (centres undefined)	DT40 TDP1 no CPT 5.8µM, IL1B secr inh -53, DT40 TDP1 CPT 2.9µM
CC(=O)c1ccc(OCc2cc(C(=O)N3CCC[C@H]3CO)no2)cc1	none
Cc1ccc(C)c(N2CCN(C(=O)c3cnc4c(-c5ccccc5)c(C)nn4c3C)CC2)c1	DT40 TDP1 no CPT inconclusive, DT40 TDP1 CPT 26µM (no result: IL1B secr inh, D3 antag)
O=C(c1ccc2[nH]c3c(c2c1)CCCC3)N1CCN(c2ccc(F)cc2)CC1	DT40 TDP1 no CPT inconclusive, DT40 TDP1 CPT 23µM
CCc1ccc(C2c3c(-c4ccccc4O)n[nH]c3C(=O)N2Cc2cccnc2)cc1 (centres undefined)	DT40 TDP1 no CPT inconclusive, DT40 TDP1 CPT 16µM (no result: IL1B secr inh, D3 antag)
Cc1cccc(C)c1Nc1nnc(SCC(=O)NCc2ccco2)s1	none
COc1ccccc1CCC(=O)Nc1ccc2c(c1)c(=O)n(C)n2Cc1cccc(C(F)(F)F)c1	DT40 TDP1 no CPT inconclusive, DT40 TDP1 CPT 23µM
Cc1cccnc1C(NC(=O)C1CCN(CCCc2ccccc2)CC1)c1ccc(Cl)cc1 (centres undefined)	DT40 TDP1 no CPT 29.1µM, IL1B secr inh -57.2, DT40 TDP1 CPT inconclusive, D3 antag -77.8
CCS(=O)(=O)N1CCc2cc(C(=O)NCCc3ccccc3)ccc21	none (no result: IL1B secr inh, D3 antag)
COc1cccc(-c2cc(=O)c3cc(NC(=O)c4ccccc4)ccc3[nH]2)c1	DT40 TDP1 no CPT 4.11µM, DT40 TDP1 CPT 4.61µM
CCOc1ccc(CNC(=O)c2ccc(NC(=O)N3CCCCc4ccccc43)cc2)cc1OC	none (no result: IL1B secr inh, D3 antag)
CC(=O)c1ccc([N+](C)(C)C)cc1	none (no result: DRD3 agonist, IL1B secr inh, D3 antag)
CC(NC(=O)C1CCOCC1)c1nnc2n1CCN(Cc1ccc(F)cc1)CC2 (centres undefined)	none (no result: DRD3 agonist, IL1B secr inh, D3 antag, ClpP mod)
COc1ccc(CNC(=O)C(c2ccco2)N(C(=O)c2csnn2)c2cccc(C)c2C)cc1 (centres undefined)	DT40 TDP1 no CPT 23µM, DT40 TDP1 CPT inconclusive
O=C(NCc1nnnn1-c1ccccc1)c1ccc2ccccc2c1	DRD3 agonist 105
CCC1NC(=S)NC(C)=C1C(=O)c1ccccc1 (centres undefined)	none
CC(C(=O)Nc1ccncc1)(c1ccccc1)c1ccccc1	none
COc1ccc(NC(=O)c2nc(S(C)(=O)=O)ncc2N(Cc2ccc(C)cc2)Cc2ccco2)cc1Cl	DT40 TDP1 no CPT 18.4µM, DT40 TDP1 CPT inconclusive (no result: IL1B secr inh, D3 antag)
CCCn1c(CCC(=O)O)ccc1-c1ccccc1	DT40 TDP1 no CPT inconclusive, DT40 TDP1 CPT inconclusive (no result: ClpP mod)
COc1ccccc1CNC(=O)c1cc2cccc3c2n1CC(C)S3 (centres undefined)	DT40 TDP1 no CPT 23µM, DT40 TDP1 CPT 21µM, ClpP mod 32µM (no result: IL1B secr inh, D3 antag)
Cc1ccc(Cl)cc1N1CCN(S(=O)(=O)c2ccc3[nH]c4c(c3c2)CCCCC4)CC1	ClpP mod inconclusive (no result: DT40 TDP1 no CPT, IL1B secr inh, DT40 TDP1 CPT, D3 antag)
CC(=O)O[C@@H]1CC2CCC1(C)C2(C)C (some centres undefined)	none (no result: IL1B secr inh, D3 antag, ClpP mod)
Oc1ccc(OCc2ccccc2)cc1	DT40 TDP1 no CPT inconclusive, DT40 TDP1 CPT 4µM (no result: IL1B secr inh, D3 antag, ClpP mod)
Cc1ccc(S(=O)(=O)c2nc(S(C)(=O)=O)sc2N(C)Cc2ccccc2)cc1	DT40 TDP1 no CPT 21µM, DT40 TDP1 CPT inconclusive (no result: IL1B secr inh, D3 antag)
COc1ccc(-c2nc(CSCC(=O)N3CCN(c4ccccc4F)CC3)c(C)o2)cc1	DT40 TDP1 no CPT 8.2µM, DT40 TDP1 CPT 16µM, ClpP mod inconclusive (no result: IL1B secr inh, D3 antag)
CC(C)(C)c1ccc(-n2ncc3c2CCCC3NC(=O)C2=NNC(=O)CC2)cc1 (centres undefined)	DT40 TDP1 no CPT inconclusive, DT40 TDP1 CPT inconclusive
CS(=O)(=O)Nc1ccc(C(=O)Nc2ccc3ccccc3c2)cc1	DT40 TDP1 no CPT 5.2µM, DT40 TDP1 CPT 2.9µM
Cc1ccc(OCc2ccc(C(=O)N3CCOCC3)cc2)cc1C	DT40 TDP1 no CPT 21µM, DT40 TDP1 CPT 16µM
COc1ccc(OC)c(-c2nc(CN3CCN(C(=O)c4ccco4)CC3)c(C)o2)c1	DT40 TDP1 no CPT inconclusive
CC(C)(C)NC(=O)C(c1ccc(C(F)(F)F)cc1)n1c(=O)c(-c2ccco2)nc2ccccc21 (centres undefined)	DT40 TDP1 no CPT 18µM, DT40 TDP1 CPT 16µM
CCn1c(SCC(=O)Nc2ccc(C(C)=O)cc2)nc2nc3c(cc2c1=O)COC(C)(C)C3	none
CC1(OC(=O)C2CCCC2)C(=O)C=C2C=C(c3ccsc3)N(CCCCO)C=C2C1=O (centres undefined)	none
Cc1ccc(Nc2c(-c3cccs3)nc3nc(C)cc(C)n23)cc1	DT40 TDP1 no CPT inconclusive, DT40 TDP1 CPT 23µM (no result: IL1B secr inh, D3 antag)
